Test results taken from PubChem BioAssay (NCI).
About 83,000 compounds went through this panel and 20% of them were active in at least one assay; those are over-represented in the sample as a whole.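 Single-dose data. Exposure time 48 hours. Values below 10 considered active.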 Active and inactive are the calls of the source.

Experiments:
Test in all cases: NCI-60 one-dose screen, 48 h (100 = growth as untreated, 0 = no growth, -100 = all killed)
Settings in all cases: 10 µM unless noted
HCT-15 colon = test system: HCT-15 colon
HT29 colon = test system: HT29 colon
SNB-75 CNS = test system: SNB-75 CNS
SNB-19 CNS = test system: SNB-19 CNS
U251 CNS = test system: U251 CNS
PC-3 prostate = test system: PC-3 prostate
SK-MEL-5 melanoma = test system: SK-MEL-5 melanoma
UACC-62 melanoma = test system: UACC-62 melanoma
LOX IMVI melanoma = test system: LOX IMVI melanoma
SK-MEL-28 melanoma = test system: SK-MEL-28 melanoma

`O=[N+]([O-])/C(=C/C=C/c1ccccc1)c1ccccc1` was tested, and the growth (HCT-15 colon) was 10.8% (inactive), the growth (HT29 colon) was 26.9% (inactive) and the growth (SNB-75 CNS) was 57.3% (inactive). The growth (SNB-19 CNS) was 85.9% (inactive), the growth (U251 CNS) was 37.2% (inactive) and the growth (PC-3 prostate) was 43.6% (inactive). The growth (SK-MEL-5 melanoma) was 82.4% (inactive), the growth (UACC-62 melanoma) was 70.5% (inactive) and the growth (LOX IMVI melanoma) was -0.767% (active). The growth (SK-MEL-28 melanoma) was 12.6% (inactive).
In the case of `CN1C(=O)N(C)C2Nn3c(s/c(=C\c4ccc(C(F)(F)F)cc4)c3=O)=NC21` (stereo not given), the growth (HCT-15 colon) is reported as 93.9% (inactive), the growth (HT29 colon) is reported as 109% (inactive) and the growth (SNB-75 CNS) is reported as 82.2% (inactive). The growth (SNB-19 CNS) was 95.2% (inactive), the growth (U251 CNS) was 93.2% (inactive) and the growth (PC-3 prostate) was 104% (inactive). For the same compound, the growth (SK-MEL-5 melanoma) was 99.5% (inactive), the growth (UACC-62 melanoma) was 89.7% (inactive) and the growth (LOX IMVI melanoma) was 95.7% (inactive). For the same compound, the growth (SK-MEL-28 melanoma) was 103% (inactive).
In the case of `C=C1C(=O)O[C@H]2[C@H]1CC/C(COC(=O)NCc1ccc(Cn3c(=O)sn(CCI)c3=O)cc1)=C\CC[C@@]1(C)O[C@@H]21`, the growth (HCT-15 colon) is reported as 41.1% (inactive), the growth (HT29 colon) is reported as 39.8% (inactive) and the growth (SNB-75 CNS) is reported as 81.2% (inactive). For the same compound, the growth (SNB-19 CNS) was 97.2% (inactive), the growth (U251 CNS) was 73.3% (inactive) and the growth (PC-3 prostate) was 75.6% (inactive). For the same compound, the growth (SK-MEL-5 melanoma) was 98.8% (inactive), the growth (UACC-62 melanoma) was 65.4% (inactive) and the growth (LOX IMVI melanoma) was 35.1% (inactive). For the same compound, the growth (SK-MEL-28 melanoma) was 55.5% (inactive).
In the case of `Oc1c(Cl)cc(Cl)cc1/C=N/Nc1nnc(N/N=C/c2cc(Cl)cc(Cl)c2O)c2ccccc12`, the growth (HCT-15 colon) is reported as 20.6% (inactive), the growth (HT29 colon) is reported as 23.7% (inactive) and the growth (SNB-75 CNS) is reported as 13% (inactive). The growth (SNB-19 CNS) was 12.8% (inactive), the growth (U251 CNS) was 21% (inactive) and the growth (PC-3 prostate) was 16.3% (inactive). The growth (SK-MEL-5 melanoma) was -46.8% (active), the growth (UACC-62 melanoma) was 13.2% (inactive) and the growth (LOX IMVI melanoma) was -52.3% (active). For the same compound, the growth (SK-MEL-28 melanoma) was 22.9% (inactive).
`O=C(/C=C/c1cccs1)c1ccc(Cl)nc1` was tested, and the growth (HCT-15 colon) was 100% (inactive), the growth (HT29 colon) was 101% (inactive) and the growth (SNB-75 CNS) was 95.2% (inactive). For the same compound, the growth (SNB-19 CNS) was 102% (inactive), the growth (U251 CNS) was 99.9% (inactive) and the growth (PC-3 prostate) was 104% (inactive). For the same compound, the growth (SK-MEL-5 melanoma) was 104% (inactive), the growth (UACC-62 melanoma) was 97.2% (inactive) and the growth (LOX IMVI melanoma) was 102% (inactive). The growth (SK-MEL-28 melanoma) was 105% (inactive).
For `O=C(O)CNC1=C(Cl)C(=O)c2ccccc2C1=O`, the growth (HCT-15 colon) was 100% (inactive), the growth (HT29 colon) was 103% (inactive) and the growth (SNB-75 CNS) was 86.5% (inactive). The growth (SNB-19 CNS) was 96.5% (inactive), the growth (U251 CNS) was 91.1% (inactive) and the growth (PC-3 prostate) was 77.7% (inactive). The growth (SK-MEL-5 melanoma) was 112% (inactive), the growth (UACC-62 melanoma) was 93.6% (inactive) and the growth (LOX IMVI melanoma) was 84% (inactive). For the same compound, the growth (SK-MEL-28 melanoma) was 113% (inactive).
For `O=C1/C(=C/c2cccs2)SC(=S)N1CCCN1CCOCC1`, the growth (HCT-15 colon) was 83.6% (inactive), the growth (HT29 colon) was 103% (inactive) and the growth (SNB-75 CNS) was 99% (inactive). The growth (SNB-19 CNS) was 92.5% (inactive), the growth (U251 CNS) was 94.8% (inactive) and the growth (PC-3 prostate) was 75.5% (inactive). For the same compound, the growth (SK-MEL-5 melanoma) was 95.3% (inactive), the growth (UACC-62 melanoma) was 79.1% (inactive) and the growth (LOX IMVI melanoma) was 89.1% (inactive). For the same compound, the growth (SK-MEL-28 melanoma) was 95.8% (inactive).
In the case of `C1=C(N2CCCC2)CCC1`, the growth (HCT-15 colon) is reported as 104% (inactive), the growth (HT29 colon) is reported as 103% (inactive) and the growth (SNB-75 CNS) is reported as 93.2% (inactive). The growth (SNB-19 CNS) was 111% (inactive), the growth (U251 CNS) was 99.4% (inactive) and the growth (PC-3 prostate) was 77.8% (inactive). For the same compound, the growth (SK-MEL-5 melanoma) was 95.5% (inactive), the growth (UACC-62 melanoma) was 103% (inactive) and the growth (LOX IMVI melanoma) was 97.4% (inactive). For the same compound, the growth (SK-MEL-28 melanoma) was 110% (inactive).
`O=C(/C=C/c1cn(-c2ccccc2)nc1-c1ccc([N+](=O)[O-])cc1)c1ccc(Cl)cc1` was tested, and the growth (HCT-15 colon) was 46.8% (inactive), the growth (HT29 colon) was 52.5% (inactive) and the growth (SNB-75 CNS) was -5.08% (active). For the same compound, the growth (SNB-19 CNS) was 52.8% (inactive), the growth (U251 CNS) was 9.68% (active) and the growth (PC-3 prostate) was 58.8% (inactive). The growth (SK-MEL-5 melanoma) was 71.5% (inactive), the growth (UACC-62 melanoma) was 58.9% (inactive) and the growth (LOX IMVI melanoma) was 37.8% (inactive). For the same compound, the growth (SK-MEL-28 melanoma) was 56.7% (inactive).
For `O=S(=O)(Nc1cc(Br)c(O)c2ccccc12)c1ccc(F)cc1`, the growth (HCT-15 colon) was 86.8% (inactive), the growth (HT29 colon) was 113% (inactive) and the growth (SNB-75 CNS) was 100% (inactive). For the same compound, the growth (SNB-19 CNS) was 108% (inactive), the growth (U251 CNS) was 35.4% (inactive) and the growth (PC-3 prostate) was 32% (inactive). For the same compound, the growth (SK-MEL-5 melanoma) was 48.9% (inactive), the growth (UACC-62 melanoma) was 54.2% (inactive) and the growth (LOX IMVI melanoma) was 0.868% (active). For the same compound, the growth (SK-MEL-28 melanoma) was 81.1% (inactive).
With `Cc1ccc2c3c(c(=O)[nH]c2c1)C1(C(C#N)=C(N)O3)c2cc(Br)ccc2-c2ccc(Br)cc21` the growth (HCT-15 colon) was 11.4% (inactive), the growth (HT29 colon) was -14.7% (active) and the growth (SNB-75 CNS) was -26.8% (active). For the same compound, the growth (SNB-19 CNS) was -30% (active), the growth (U251 CNS) was -66.4% (active) and the growth (PC-3 prostate) was -30.2% (active). For the same compound, the growth (SK-MEL-5 melanoma) was 61.4% (inactive), the growth (UACC-62 melanoma) was 40.1% (inactive) and the growth (LOX IMVI melanoma) was 2.99% (active). For the same compound, the growth (SK-MEL-28 melanoma) was 48.7% (inactive).
`CCOc1nc(-c2ccccc2)cc2c(O)c(C(=O)NN)[nH]c(=O)c12` was tested, and the growth (HCT-15 colon) was 106% (inactive), the growth (HT29 colon) was 114% (inactive) and the growth (SNB-75 CNS) was 86.4% (inactive). The growth (SNB-19 CNS) was 106% (inactive), the growth (U251 CNS) was 106% (inactive) and the growth (PC-3 prostate) was 83% (inactive). The growth (SK-MEL-5 melanoma) was 105% (inactive), the growth (UACC-62 melanoma) was 106% (inactive) and the growth (LOX IMVI melanoma) was 101% (inactive). For the same compound, the growth (SK-MEL-28 melanoma) was 99.8% (inactive).
In the case of `OCc1cccc(-c2ccc3ncc(-c4nc(NC5CC5)ncc4F)n3c2)c1`, the growth (HCT-15 colon) is reported as 1.06% (active), the growth (HT29 colon) is reported as 4.87% (active) and the growth (SNB-75 CNS) is reported as -40.8% (active). The growth (SNB-19 CNS) was -0.451% (active), the growth (U251 CNS) was -3.8% (active) and the growth (PC-3 prostate) was -10.3% (active). For the same compound, the growth (SK-MEL-5 melanoma) was -77.2% (active), the growth (UACC-62 melanoma) was -84.4% (active) and the growth (LOX IMVI melanoma) was -1.7% (active). The growth (SK-MEL-28 melanoma) was -45.5% (active).
In the case of `N#CCSc1nnc2n(Cc3ccccc3)c(=O)c3c4c(sc3n12)CCCC4`, the growth (HCT-15 colon) is reported as 96.2% (inactive), the growth (HT29 colon) is reported as 111% (inactive) and the growth (SNB-75 CNS) is reported as 91.1% (inactive). For the same compound, the growth (SNB-19 CNS) was 104% (inactive), the growth (U251 CNS) was 101% (inactive) and the growth (PC-3 prostate) was 95.2% (inactive). For the same compound, the growth (SK-MEL-5 melanoma) was 95.3% (inactive), the growth (UACC-62 melanoma) was 95.6% (inactive) and the growth (LOX IMVI melanoma) was 98.1% (inactive). For the same compound, the growth (SK-MEL-28 melanoma) was 116% (inactive).
With `O=C1Nc2ccccc2/C1=C\c1nc(-c2ccccc2)n2ccccc12` the growth (HCT-15 colon) was 80.2% (inactive), the growth (HT29 colon) was 91.6% (inactive) and the growth (SNB-75 CNS) was 79.6% (inactive). The growth (SNB-19 CNS) was 103% (inactive), the growth (U251 CNS) was 89.6% (inactive) and the growth (PC-3 prostate) was 87.4% (inactive). For the same compound, the growth (SK-MEL-5 melanoma) was 89.7% (inactive), the growth (UACC-62 melanoma) was 78.3% (inactive) and the growth (LOX IMVI melanoma) was 84.6% (inactive). The growth (SK-MEL-28 melanoma) was 113% (inactive).
In the case of `O=C(CSc1nnc2n1S(=O)(=O)c1ccccc1N2c1ccccc1)Nc1nc2ccc(F)cc2s1`, the growth (HCT-15 colon) is reported as 104% (inactive), the growth (HT29 colon) is reported as 104% (inactive) and the growth (SNB-75 CNS) is reported as 85.5% (inactive). For the same compound, the growth (SNB-19 CNS) was 99.6% (inactive), the growth (U251 CNS) was 103% (inactive) and the growth (PC-3 prostate) was 89.5% (inactive). The growth (SK-MEL-5 melanoma) was 87.7% (inactive), the growth (UACC-62 melanoma) was 81.2% (inactive) and the growth (LOX IMVI melanoma) was 85.8% (inactive). The growth (SK-MEL-28 melanoma) was 117% (inactive).
